Test results reported in PubChem BioAssay AID686978 (National Center for Advancing Translational Sciences (NCATS), 2013).
Hit rate of the full screen: of about 420,000 compounds, about 64,000 (15%) were called active. Not shown: some 27% with an inconclusive outcome. A selection follows. Values without a mark were called inactive. Calls come from the whole dose curve; as a rule, active = well fitted inhibition curve with a large enough effect; inconclusive = small, poorly fitted or top-dose-only effect; inactive = flat fitted curve, though single readings scatter.

assay: qHTS for Inhibitors of human tyrosyl-DNA phosphodiesterase 1 (TDP1): qHTS in cells in absence of CPT; details: DT40 Tdp1-/- hTDP1 cells, no CPT, ATP luminescence, 48 h; activity change, negative = growth inhibition: at 46.2 µM (top of the series); note: nearly all actives have a fitted effect of over 55% in size
How it was run: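 Camptothecin absent (DMSO only). Human TDP1-complemented DT40 knockout cells, 400 cells/well, 37 °C for minimum 48 hr; ATP measured via CellTiter-Glo, 30 min dark incubation, luminescence.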
% is set by controls: 0 for no effect and ±100 for the full control effect; potency is the fitted concentration of half-maximal effect.

Structure (SMILES) | activity change, negative = growth inhibition | Potency
COC(=O)C[C@@H]1C=C[C@@H](NC(=O)c2cccnc2)[C@@H](CO)O1 | -1.14% | 
Cc1ccc(SCC(=O)c2cc(C)c(OC(=S)N(C)C)c(C)c2)cc1 |  | 18.4 µM (active)
CC(=O)c1c(N2CCOCC2)nc(=S)n(-c2cc(C)ccc2C)c1C | -13.9% | 
CN(C(=O)CN(CCO)CC(=O)N(C)C(C)(C)Cc1ccccc1)C(C)(C)Cc1ccccc1 | -1.77% | 
CC1(C)CC(=O)c2cc(C(=O)NCc3ccccc3)c(=O)[nH]c2C1 | -21.1% | 
Cc1ccccc1NC(=O)c1nn(-c2ccc(F)c(F)c2)ccc1=O | 0.98% | 
COc1cccc(Nc2ncccc2C(=O)O)c1 | -1.91% | 
Cc1cc(C(=O)OCC(=O)NCc2ccco2)c(C)n1-c1ccccc1 |  | 2.06 µM (active)
O=C(CN1C(=O)NC2(CCCCCC2)C1=O)NCc1cccs1 | 0.121% | 
C[N+]1(CCNC(=O)/C=N/O)CCCCC1 | -2.55% | 
O=C(NCC(c1ccco1)N1CCc2ccccc21)c1cccc(F)c1 (stereo not drawn) |  | 11.6 µM (active)
Cc1cc(C)c(NC(=O)C[N+](C)(C)CC(O)COc2cccc3ccccc23)c(C)c1 (stereo not drawn) |  | 18.4 µM (active)
O=C(CN1CCCC1)Nc1sc2c(c1C(=O)Nc1ccccc1)CCCC2 | -23.3% | 
CCNC(=O)CC1C(=O)N(c2ccc(F)cc2)C(=O)N1Cc1cccs1 (stereo not drawn) | 6.76% | 
O=C(NCCS(=O)(=O)NCc1ccc(Cl)cc1)c1ccccc1 | -6.22% | 
O=c1c(-c2ccccc2Cl)c[nH]n1-c1ccccc1 | -25.4% | 
CCCC(NC(=O)c1ccco1)c1nc2ccccc2[nH]1 (stereo not drawn) | -28.5% | 
Cc1ccccc1C(=O)NNC(=O)CN1C(=O)c2ccccc2C1=O | 16.1% | 
Cc1cccn2c(=O)c(/C=C(\C#N)S(=O)(=O)c3ccc(Cl)cc3)c(N3CCC(C(N)=O)CC3)nc12 | -20.6% | 
CN(CC(=O)Nc1cccc(F)c1)C(=O)C1CSC2(C)CCC(=O)N12 (stereo not drawn) | -3.64% | 
COc1cccc(N2C(=O)CN(Cc3ccccc3)C2=S)c1 | 17.9% | 

Structure (SMILES) | activity change, negative = growth inhibition | Potency
COc1ccc2ccccc2c1CNCc1ccccn1 | -28.3% | 
COc1cccc(-c2nc3n(n2)C(c2ccccc2Cl)C(C(N)=O)=C(C)N3)c1 (stereo not drawn) | -28.2% | 
CCC(=O)NC(NCC1CCCO1)C(Cl)(Cl)Cl (stereo not drawn) | -1.9% | 
Cc1cc(C)nc(NC(=O)/C=C/c2ccc(Cl)cc2)n1 | -8.03% | 
N#Cc1ccc(C(=O)OCC(=O)NC(=O)NC2CCCCC2)cc1 | 0.0108% | 
N/C(=N\OC(=O)CCn1cccc(C(F)(F)F)c1=O)c1ccc(OC(F)(F)F)cc1 | -14% | 
Cc1nn(Cc2ccccc2)c(C)c1CNC(=O)c1ccc(F)c(S(=O)(=O)N2CCOCC2)c1 | -29.9% | 
O=C(Nc1ccc2nc(SCCOc3ccccc3)sc2c1)c1ccco1 |  | 23.1 µM (active)
COc1ccc(C2/C(=C(/O)c3ccc4c(c3)CC(C)O4)C(=O)C(=O)N2Cc2ccncc2)cc1 (stereo not drawn) | 2.22% | 
Cc1ccccc1S(=O)(=O)N1[C@@H](c2cccc(Cl)c2)C(C(=O)OC(C)(C)C)=CC[C@H]1c1ccc(Cl)cc1 |  | 16.4 µM (active)
COc1ccc(N2CCN(C(=O)c3c(C)oc4nc(C)nc(N5CCCC5)c34)CC2)cc1 | -22.7% | 
COc1ccccc1CNC(=O)CN1CCC(n2cnc3cc(F)ccc32)CC1 | -29.6% | 
Cc1ccc(C(=O)N/N=C\c2cc(Br)c(Br)o2)cn1 |  | 16.4 µM (active)
Cc1cc(C)n2nc(SCC(N)=O)nc2n1 | -3.37% | 
CCOC(=O)c1ccc(NC(=O)c2c(NCc3cccs3)sc3c2CCCC3)cc1 |  | 20.6 µM (active)
C=CCn1c(-c2sc(-c3ccccc3)nc2C)n[nH]c1=S |  | 23.1 µM (active)
Cc1cccc(N(C(=O)Cn2nnc(-c3ccc(C)o3)n2)C(C(=O)NC2CCCC2)c2ccncc2)c1 (stereo not drawn) | -18.7% | 
Cc1cc(C)nc(SCC(=O)N(C)C)n1 | 13.2% | 
O=C(COC(=O)CNS(=O)(=O)c1ccc(F)c(F)c1F)NC1CCCC1 | -24.1% | 
Cc1nc2cc(NCc3cccs3)ccc2n1C | 0.0187% | 
O=C(NN=CC=Cc1ccccc1)C(O)C(O)C(=O)NN=CC=Cc1ccccc1 (stereo not drawn) | 2.13% | 

Structure (SMILES) | activity change, negative = growth inhibition | Potency
COc1cccc(/C=C/C(=O)OCC(=O)N2CCN(c3ccccc3)CC2)c1 | -8.54% | 
O=C(Cn1cnc2ccccc2c1=O)NNC(=O)c1ccccc1F | 6.81% | 
O=C(Cn1ccc([N+](=O)[O-])n1)NCc1cccs1 | -15% | 
CSc1ccc(CN2CCC2(C)C(=O)Nc2ccc(C)c(O)c2)cc1 (stereo not drawn) |  | 18.4 µM (active)
Cn1c(C(=O)N2CCCC(C(=O)NCc3ccccc3)C2)cc2sccc21 (stereo not drawn) | -15.8% | 
CC(NC(=O)c1cc(=O)[nH]c2ccccc12)c1ccc(F)cc1F (stereo not drawn) | -17.3% | 
O=C(NCc1ccc2c(c1)OCO2)c1ccc(Cl)s1 | -26.7% | 
C=CCn1c(C)cc(C2=NNC(=NCC)SC2)c1C |  | 20.6 µM (active)
CC(=O)N(c1ccc2oc(=O)sc2c1)S(=O)(=O)c1ccc(C)cc1 |  | 16.4 µM (active)
Cc1cc(OCC(=O)NCC(O)c2ccccc2)c2c(C)c(C)c(=O)oc2c1 (stereo not drawn) | -21.4% | 
Cc1nc(C)c(C(=O)Nc2cccc(C)c2C)o1 | -15.9% | 
CN(Cc1ccccc1)c1ccc(/C=C/c2ccnc3ccccc23)cc1 |  | 12.6 µM (active)
COc1cccc(Cn2c(=O)c(-c3ccccc3)nc3cnc(OC)nc32)c1 | -1.76% | 
O=C(CCNS(=O)(=O)c1ccc(Br)s1)NCc1ccccc1Cl | -6.47% | 
COc1ccccc1CC(=O)Nc1ccc(S(=O)(=O)N2CCCC2)cc1 | -1.81% | 
Cc1cc(NC(=O)c2ccc(-c3ccc(Cl)cc3)o2)cc(-c2nc3ncccc3o2)c1O | -17.9% | 
CN(C)CCN(C(=O)C1=COCCO1)c1nc2ccc(Cl)cc2s1 | -15.7% | 
C[C@H](CO)N1C[C@H](C)[C@@H](CN(C)S(=O)(=O)c2ccc(Oc3ccccc3)cc2)OCc2cn(nn2)CCCC1=O | -20.9% | 
CCOC(=O)c1cc2c(ccn2C)n1CC(=O)N1CCC(C)CC1 | -8.97% | 
CCc1ccc(NC(=O)CS(=O)CC(=O)NCCCc2ccccc2)cc1 (stereo not drawn) | -20% | 
Cc1cccc(OCc2nnc(SCn3nnc4ccccc4c3=O)o2)c1 | -13% | 
